Laboratory results published in PubChem BioAssay (NCI).
Compounds without any hit were thinned out: in the full panel of roughly 83,000, 20% have a hit.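 Percent growth is the endpoint: 0 to 100 indicates growth inhibition (40 means 60% inhibition), 0 means no net growth, and negative values indicate cell death.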 The source made the active and inactive calls. How the source made its calls: active means growth percent below 10; inactive means the rest.

Columns and labels:
Assay in all cases: NCI-60 one-dose screen, 48 h (100 = growth as untreated, 0 = no growth, -100 = all killed)
HCT-15 colon = conditions: 10 µM unless noted
HT29 colon = conditions: 10 µM unless noted
SNB-75 CNS = conditions: 10 µM unless noted
SNB-19 CNS = conditions: 10 µM unless noted
U251 CNS = conditions: 10 µM unless noted
PC-3 prostate = conditions: 10 µM unless noted
SK-MEL-5 melanoma = conditions: 10 µM unless noted
UACC-62 melanoma = conditions: 10 µM unless noted
LOX IMVI melanoma = conditions: 10 µM unless noted
SK-MEL-28 melanoma = conditions: 10 µM unless noted
EKVX NSCLC = conditions: 10 µM unless noted
SN12C renal = conditions: 10 µM unless noted
UO-31 renal = conditions: 10 µM unless noted
TK-10 renal = conditions: 10 µM unless noted
ACHN renal = conditions: 10 µM unless noted
CAKI-1 renal = conditions: 10 µM
A498 renal = conditions: 10 µM unless noted
CCRF-CEM leukemia = conditions: 10 µM unless noted
MOLT-4 leukemia = conditions: 10 µM unless noted

Measured: growth

C=CCn1c(SCC(=O)Nc2ccc(OC)cc2)nnc1-c1ccc(Cl)cc1
inactive: HCT-15 colon 73.7% | HT29 colon 105% | SNB-75 CNS 97.4% | SNB-19 CNS 91.7% | U251 CNS 105% | PC-3 prostate 95.1% | SK-MEL-5 melanoma 96.4% | UACC-62 melanoma 81.5% | LOX IMVI melanoma 93.8% | SK-MEL-28 melanoma 92.5% | EKVX NSCLC 92.5% | SN12C renal 92.7% | UO-31 renal 73.5% | TK-10 renal 97.9% | ACHN renal 92.8% | CAKI-1 renal 84.6% | A498 renal 98.2% | CCRF-CEM leukemia 117% | MOLT-4 leukemia 84.2%

CCOC(=O)/C(F)=C/C1CC1C1CCCCC1 (stereo unspecified)
inactive: HCT-15 colon 102% | HT29 colon 111% | SNB-75 CNS 95.2% | SNB-19 CNS 98.5% | U251 CNS 105% | PC-3 prostate 102% | SK-MEL-5 melanoma 99.8% | UACC-62 melanoma 95.5% | LOX IMVI melanoma 98% | SK-MEL-28 melanoma 100% | EKVX NSCLC 110% | SN12C renal 103% | UO-31 renal 91.5% | TK-10 renal 95.3% | ACHN renal 105% | CAKI-1 renal 90.9% | A498 renal 97.2% | CCRF-CEM leukemia 114% | MOLT-4 leukemia 102%

O=C(NNc1nc2cc(F)c(F)cc2n2cccc12)c1ccncn1
active: SNB-75 CNS -6.38% | SK-MEL-5 melanoma -19.4% | CCRF-CEM leukemia 7.72% | MOLT-4 leukemia 8.93%
inactive: HCT-15 colon 23.6% | HT29 colon 27.3% | SNB-19 CNS 27.5% | U251 CNS 17.9% | PC-3 prostate 33.2% | UACC-62 melanoma 19% | LOX IMVI melanoma 11.7% | SK-MEL-28 melanoma 29.4% | EKVX NSCLC 12.2% | SN12C renal 26.2% | UO-31 renal 20.7% | TK-10 renal 27.1% | ACHN renal 14.1% | CAKI-1 renal 17.2% | A498 renal 46.5%

CN1CCN(Cc2ccc(NC(=O)c3cncc(C#Cc4cnc5ccc(NC6CCOCC6)nn45)c3)cc2C(F)(F)F)CC1
active: HCT-15 colon -48.4% | HT29 colon 0.122% | SNB-75 CNS -56.8% | SNB-19 CNS -7.17% | U251 CNS -96.7% | PC-3 prostate -15.5% | SK-MEL-5 melanoma -97.7% | UACC-62 melanoma -61.8% | LOX IMVI melanoma -83.8% | SK-MEL-28 melanoma -74.6% | EKVX NSCLC -4.66% | SN12C renal 1.01% | UO-31 renal -43.7% | TK-10 renal -11.7% | ACHN renal -95.5% | CAKI-1 renal -46.9% | CCRF-CEM leukemia 3.15% | MOLT-4 leukemia 5.18%

CNC(=O)c1cc(Oc2ccc3nc(NC(=O)c4cc(C)cc(C)c4)sc3c2)ccn1
inactive: HCT-15 colon 66.9% | HT29 colon 86% | SNB-75 CNS 85.5% | SNB-19 CNS 81.3% | U251 CNS 89.3% | PC-3 prostate 47.9% | SK-MEL-5 melanoma 77.4% | UACC-62 melanoma 76.9% | LOX IMVI melanoma 102% | SK-MEL-28 melanoma 79.9% | EKVX NSCLC 82% | SN12C renal 90.3% | UO-31 renal 78.8% | TK-10 renal 78.5% | ACHN renal 93.4% | CAKI-1 renal 79% | A498 renal 59.7% | CCRF-CEM leukemia 57.3% | MOLT-4 leukemia 58.3%

COc1cc2oc(-c3cccc(NC(=O)c4cc(NC(=O)[C@H](C)N)ccc4Cl)c3)cc(=O)c2c(OC)c1OC
inactive: HCT-15 colon 79.8% | HT29 colon 115% | SNB-75 CNS 96.1% | SNB-19 CNS 88.8% | U251 CNS 95.3% | PC-3 prostate 81.2% | SK-MEL-5 melanoma 86% | UACC-62 melanoma 89.3% | LOX IMVI melanoma 80.9% | SK-MEL-28 melanoma 106% | EKVX NSCLC 90.7% | SN12C renal 90.9% | UO-31 renal 72.3% | TK-10 renal 99.8% | ACHN renal 91.3% | CAKI-1 renal 85.3% | A498 renal 71.8% | CCRF-CEM leukemia 71.7% | MOLT-4 leukemia 76.3%

CCOC(=O)C1=C(C)N=C2Sc3ccccc3N2C1c1ccccc1 (stereo unspecified)
active: HT29 colon -72.7%
inactive: HCT-15 colon 77.8% | SNB-75 CNS 87.1% | SNB-19 CNS 95.5% | U251 CNS 103% | PC-3 prostate 78.2% | SK-MEL-5 melanoma 85.8% | UACC-62 melanoma 65.8% | LOX IMVI melanoma 84.3% | SK-MEL-28 melanoma 109% | EKVX NSCLC 67.6% | SN12C renal 93.4% | UO-31 renal 64.7% | TK-10 renal 110% | ACHN renal 88% | CAKI-1 renal 65.6% | CCRF-CEM leukemia 86.2% | MOLT-4 leukemia 87.2%

COc1ccc(NC(=O)[C@H](C)NC(=O)OC(C)(C)C)cc1C(=O)Nc1cccc(-c2cc(=O)c3c(OC)c(OC)c(OC)cc3o2)c1
active: HCT-15 colon 3.87% | HT29 colon -10.5% | SNB-75 CNS -18.3% | U251 CNS -34.1% | PC-3 prostate -36.9% | SK-MEL-5 melanoma -91.1% | UACC-62 melanoma -40.8% | LOX IMVI melanoma -73.7% | SK-MEL-28 melanoma 0.755% | EKVX NSCLC 3.7% | SN12C renal 2.23% | TK-10 renal -3.36% | A498 renal -53.3% | CCRF-CEM leukemia 3.69% | MOLT-4 leukemia 7.83%
inactive: SNB-19 CNS 16.9% | UO-31 renal 16.8% | ACHN renal 10.3% | CAKI-1 renal 17.4%

CCC(CC)N1C(=O)/C(=c2\sc3n(c2=O)C2C(NN=3)N(CC)C(=O)N2CC)c2ccccc21 (stereo unspecified)
inactive: HCT-15 colon 10.4% | SNB-19 CNS 26.4% | U251 CNS 27.1% | PC-3 prostate 33.7% | UACC-62 melanoma 15.2% | LOX IMVI melanoma 17.9% | SK-MEL-28 melanoma 58.6% | EKVX NSCLC 48.1% | SN12C renal 18.2% | UO-31 renal 39.8% | TK-10 renal 86.5% | ACHN renal 32% | CAKI-1 renal 39.9% | CCRF-CEM leukemia 15.8% | MOLT-4 leukemia 10%
active: HT29 colon 5.44% | SNB-75 CNS -4.75% | SK-MEL-5 melanoma -20.1% | A498 renal -17%

Cc1csc(Nc2cccc(Nc3nc(C)cs3)c2)n1
inactive: HCT-15 colon 79.1% | HT29 colon 105% | SNB-75 CNS 97.4% | SNB-19 CNS 82.3% | U251 CNS 83.3% | PC-3 prostate 77.1% | SK-MEL-5 melanoma 44.9% | UACC-62 melanoma 66.9% | LOX IMVI melanoma 74.5% | SK-MEL-28 melanoma 84.3% | EKVX NSCLC 61.4% | SN12C renal 88.2% | UO-31 renal 67.1% | TK-10 renal 101% | ACHN renal 75.4% | CAKI-1 renal 78.1% | A498 renal 47.3% | CCRF-CEM leukemia 89% | MOLT-4 leukemia 70.8%

O=C1Nc2ccc(Cl)cc2/C1=C/c1ccc(OCc2ccc(F)cc2)cc1
active: CCRF-CEM leukemia -53.8%
inactive: HCT-15 colon 87.8% | HT29 colon 99.4% | SNB-75 CNS 89.7% | SNB-19 CNS 99.1% | U251 CNS 95.4% | PC-3 prostate 93.6% | SK-MEL-5 melanoma 105% | UACC-62 melanoma 90.8% | LOX IMVI melanoma 92.8% | SK-MEL-28 melanoma 96.3% | EKVX NSCLC 90.9% | SN12C renal 93.9% | UO-31 renal 86.4% | TK-10 renal 99% | ACHN renal 103% | CAKI-1 renal 74.6% | MOLT-4 leukemia 93.4%

NC(N)=NS(=O)(=O)c1ccc(N=NC2C(=O)NN(c3ccccc3)C2=O)cc1 (stereo unspecified)
inactive: HCT-15 colon 101% | HT29 colon 112% | SNB-75 CNS 84.1% | SNB-19 CNS 98.9% | U251 CNS 103% | PC-3 prostate 95.2% | SK-MEL-5 melanoma 98.9% | UACC-62 melanoma 96.1% | LOX IMVI melanoma 96.6% | SK-MEL-28 melanoma 111% | EKVX NSCLC 110% | SN12C renal 101% | UO-31 renal 82.9% | TK-10 renal 106% | ACHN renal 95.9% | CAKI-1 renal 87.7% | A498 renal 98.2% | CCRF-CEM leukemia 116% | MOLT-4 leukemia 106%

CCOC(=O)c1ccc(N/C=C/C(=O)c2ccccc2)cc1
inactive: HCT-15 colon 86.2% | HT29 colon 103% | SNB-75 CNS 97% | SNB-19 CNS 92.1% | U251 CNS 99.7% | PC-3 prostate 95.7% | SK-MEL-5 melanoma 99.4% | UACC-62 melanoma 87.5% | LOX IMVI melanoma 96.3% | SK-MEL-28 melanoma 97.2% | EKVX NSCLC 103% | SN12C renal 99.7% | UO-31 renal 99.1% | TK-10 renal 89.8% | ACHN renal 98.5% | CAKI-1 renal 92.7% | A498 renal 99.9% | CCRF-CEM leukemia 102% | MOLT-4 leukemia 97%

Cn1cc(-c2nn3cc(-c4ccncc4)nc3s2)c2cc(Cl)ccc21
inactive: SNB-75 CNS 88.6% | SNB-19 CNS 83% | U251 CNS 56.6% | PC-3 prostate 14.6% | SK-MEL-5 melanoma 55.7% | UACC-62 melanoma 54.5% | LOX IMVI melanoma 39.4% | SK-MEL-28 melanoma 88.1% | EKVX NSCLC 33.4% | SN12C renal 61.2% | UO-31 renal 43.4% | TK-10 renal 116% | ACHN renal 60.5% | CAKI-1 renal 51.3% | A498 renal 89.7% | CCRF-CEM leukemia 10.5%
active: HCT-15 colon 5.44% | HT29 colon 4.2% | MOLT-4 leukemia 2.31%

CS(=O)(=O)c1ccc2c(c1)c1c(n2Cc2ccc(Cl)cc2)CCCC1
inactive: HCT-15 colon 54.9% | HT29 colon 75.5% | SNB-75 CNS 75.4% | SNB-19 CNS 72.3% | U251 CNS 68.1% | PC-3 prostate 51.9% | SK-MEL-5 melanoma 82.4% | UACC-62 melanoma 43.2% | LOX IMVI melanoma 81.5% | SK-MEL-28 melanoma 87.2% | EKVX NSCLC 71.2% | SN12C renal 73.6% | UO-31 renal 55.1% | TK-10 renal 89.3% | ACHN renal 66.8% | CAKI-1 renal 54.4% | A498 renal 74.3% | CCRF-CEM leukemia 81.9% | MOLT-4 leukemia 64.3%

O=C1/C(=C/c2ccc([N+](=O)[O-])cc2)SC(=Nc2ccccc2)N1Nc1ccccc1
active: MOLT-4 leukemia 3.98%
inactive: HCT-15 colon 39.3% | HT29 colon 42.3% | SNB-75 CNS 73.2% | SNB-19 CNS 60.2% | U251 CNS 44.4% | PC-3 prostate 62.1% | SK-MEL-5 melanoma 92% | UACC-62 melanoma 55.8% | LOX IMVI melanoma 19.3% | SK-MEL-28 melanoma 83% | EKVX NSCLC 70.9% | SN12C renal 29.5% | UO-31 renal 37.1% | TK-10 renal 89.1% | ACHN renal 53% | CAKI-1 renal 38.6% | A498 renal 28.2% | CCRF-CEM leukemia 24%
